The list is not random: actives were taken first. Their share in the collection is about 1.9%.
APP 5UTR inh – inhibitors of APP translation via 5'UTR reporter, primary screen, APP 5'UTR luciferase, SH-SY5Y cells; inhibition, % at 2 µM; 190,000 compounds, 0.82% hits; SH-SY5Y APP 5'UTR-luciferase reporter, luminescence;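 active = inhibition above a set limit, derived from the sample mean plus 3 SD, cut at about 45% in these data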
IEC-6 tox-1 – cytotoxicity in IEC-6 intestinal epithelial cells, primary screen, cytotoxicity control for KLF5 inhibitor project, cell-based, luminescence; IEC-6 cytotoxicity, luminescence viability; inhibition, % at 5 µM; AID 1825, 2009; 290,000 compounds, 0.78% hits; in the data active = inhibition above about 22%;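 note: 0% = plate median of test compound wells and 100% = cytotoxic reference compound wells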
BaF3 tox – parental Ba/F3 cell viability inhibition, counter-screen for JAK2V617F inhibitor project, murine pro-B, CellTiter-Glo luminescence; inhibition, % at 5.6 µM; CellTiter-Glo ATP luminescence; 220,000 compounds, 1.1% hits;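 active = inhibition above a per-campaign cutoff, the mean inhibition of all tested compounds plus 3 SD, cut at about 27% in these data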;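 note: 0% = DMSO wells and 100% = JAK Inhibitor I control wells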
Ba/F3 V617F tox – reduced viability of JAK2V617F-dependent Ba/F3 cells, primary screen, JAK2V617F inhibitor project, cell-based, Ba/F3 EpoR-JAK2V617F, luminescence; 220,000 compounds, 1.1% hits; ATP luminescence; inhibition, % at 5.6 µM;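 active = inhibition above the campaign mean plus 3 SD over all tested compounds, cut at about 24% in these data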;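 note: cytokine-independent growth of Ba/F3 cells driven by EpoR plus mutant JAK2; 0% = DMSO-treated cells and 100% = JAK inhibitor I control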
KLF5 inhibitor – KLF5 expression inhibitors, primary screen, DLD-1 cells, luminescence; DLD-1 KLF5 promoter-luciferase reporter; inhibition, % at 5 µM; 290,000 compounds, 0.23% hits; AID 1700, 2009;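 active = inhibition above a per-plate limit of that plate's mean compound inhibition plus 3 SD, cut at about 60% in these data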;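 note: 0% = DMSO wells and 100% = LY294002 at 200 µM; higher means less KLF5 promoter-driven luciferase light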
KLF5 confirm – KLF5 expression inhibitors, confirmation, DLD-1 cells, luminescence | shares compounds with KLF5 inhibitor | DLD-1 KLF5 promoter firefly luciferase reporter | inhibition, % at 4 µM | 610 compounds, 79% hits;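 active = inhibition above a set limit taken from the earlier primary screen, cut at about 63% in these data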;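 note: 0% = DMSO wells and 100% = LY294002 at 200 µM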
IEC-6 tox-2 – cytotoxicity in rat IEC-6 cells, cytotoxicity control for KLF5 inhibitor project, cell-based, luminescence, triplicate | shares compounds with KLF5 inhibitor | IEC-6 rat intestinal cells, viability luminescence | inhibition, % at 4 µM | 610 compounds, 56% hits; in the data active = inhibition above about 23%;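 note: cells exposed to compounds for 48 hours before viability read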
* marks the source's active call; other numbers are inactive results; . = no result given.

SMILES	APP 5UTR inh	IEC-6 tox-1	BaF3 tox	Ba/F3 V617F tox	KLF5 inhibitor	KLF5 confirm	IEC-6 tox-2
O=S(=O)(Nc1cccc(C(F)(F)F)c1)c1cnc[nH]1	-7.8	2.9	5.0	-3.1	-2.5	.	.
O=c1cc(-c2c(F)c(F)c(F)c(F)c2F)oc2ccccc12	13.1	-2.3	9.2	0.1	-16.1	.	.
O=C(/C=C/c1cc([N+](=O)[O-])ccc1OC(F)F)Nc1cccc(OC(F)F)c1	2.6	-3.7	5.4	-0.4	-30.6	.	.
Cc1ccc(NC(=O)c2cc3ccccc3oc2=O)cc1S(=O)(=O)N(C)C	47.1*	4.4	5.4	1.7	75.5*	87.2*	-6.9
CC(=O)/C=C/c1ccccc1O	-3.9	5.5	1.9	2.2	-14.2	.	.
Cc1nn(-c2ccccc2)c(C)c1/C=N/NC(=O)c1cc(-c2cccs2)[nH]n1	92.7*	71.7*	73.5*	71.0*	82.3*	77.4*	68.6*
CCCCC(=O)N/N=C/c1ccc(Sc2cccc3cccnc23)o1	-0.6	6.7	1.9	-0.1	-22.0	.	.
CCC[N+]1(CC#CCC(c2ccccc2)c2ccccc2)CCCCC1	.	14.9	.	.	23.3	.	.
O=[N+]([O-])c1ccc(O)c(-c2cc(C(F)(F)F)nc(-c3ccccc3)n2)c1	.	13.4	.	.	81.8*	86.0*	41.4*
CCN1/C(=C/c2ccc3ccccc3[n+]2CC)C=Cc2ccccc21	33.0	47.9*	91.8*	99.3*	66.0*	103.0*	57.7*
Cc1ccc(C=Nc2ccccc2C(N)=O)s1	15.9	80.6*	66.7*	66.1*	62.7*	60.3	31.9*
O=[N+]([O-])c1nn(-c2ccc3c(c2)OCCO3)n(O)c1=Nc1ccccc1	37.7	-2.9	9.2	1.8	72.4*	81.6*	1.7
O=[N+]([O-])c1ccc(O)c(/C=N/Nc2ccccn2)c1	76.3*	5.0	34.2*	68.0*	65.5*	57.9	54.0*
COc1cc(OC)cc(N(C(=O)CNC(=O)c2ccco2)C(C(=O)NCC2CCCO2)c2ccccc2)c1 (stereo unspecified)	.	-5.1	.	.	65.4*	5.6	8.2
O=C(COc1ccc(Cl)cc1Br)Nc1ccncc1	.	7.6	.	.	-2.4	.	.
COc1ccc(S(=O)(=O)N(CC(=O)NCc2ccncc2)c2ccc(C)cc2)cc1Br	.	5.4	.	.	-6.9	.	.
Nc1c(C(=O)Nc2cccc(C(=O)O)c2)sc2nc3c(cc12)CCCC3	.	0.5	.	.	83.7*	90.1*	-8.2
COC(=O)c1ccc(C(=S)NCC2(N(C)C)CCCCC2)cc1	.	2.9	.	.	-19.9	.	.
CC(C)C(=O)NC(c1ccco1)c1ccc2cccnc2c1O (stereo unspecified)	84.2*	13.4	59.5*	50.9*	66.8*	95.8*	39.9*
CCCC1=Nc2cc(C(=O)NCCCOC(C)C)ccc2Sc2ccccc21	1.6	5.2	11.2	6.5	62.2*	15.6	19.4
CN(C)CCCN(Cc1cc2cc3c(cc2[nH]c1=O)OCO3)C(=S)Nc1ccccc1	-1.4	1.0	6.9	3.9	2.6	.	.
O=C(Cn1c(=O)oc2ccccc21)N1CCOCC1	0.1	-10.1	0.8	-0.1	-6.9	.	.
O=c1oc2c(-c3ccc([N+](=O)[O-])cc3)cc(O)cc2s1	.	5.3	0.9	-1.1	0.4	.	.
Nc1ncnc2c1ncn2[C@H]1C[C@H](O)[C@@H](COP(=O)(O)O)O1	11.2	-5.8	11.1	6.2	74.8*	-2.9	7.0
Cc1ccc(CS(=O)Cc2ccc(C(=O)NCCc3ccccc3)o2)cc1 (stereo unspecified)	.	1.0	.	.	-6.1	.	.
CCOc1cccc(/C=N/NC(=O)c2ccc3c(c2)OCCO3)c1O	.	10.6	.	.	65.0*	93.4*	-1.0
O=C(NC1CCCC1)C1CCN(S(=O)(=O)c2ccccc2)CC1	.	-7.0	.	.	-24.2	.	.
COc1ccc(-n2ncc3c(N(C)C4CCCCC4)ncnc32)cc1	.	5.0	.	.	73.6*	64.3*	1.2
CC1=Nc2cc(C(=O)NCCCOC(C)C)ccc2Sc2ccc(C)cc21	95.2*	83.8*	70.9*	74.5*	74.2*	84.9*	59.3*

Screens: PubChem, several laboratories
